The results in this text go back to paper PMC7862700, “An all-to-all approach to the identification of sequence-specific readers for epigenetic DNA modifications on cytosine”.

Assay in all cases: DAPPL (digital affinity profiling via proximity ligation, sequencing); 10 mM Tris-HCl pH 7.5, 50 mM NaCl, 1 mM DTT, 4% glycerol, room temperature, 30 min; GST-TFs on glutathione beads, 16-mer random dsDNA library, 0.1% formaldehyde crosslink after washing; high values mean tight binding
Holding throughout (conditions): protein: recombinant; tags: N-terminal GST; dsDNA, one strand shown

For one test, the target named is T1, FLI1 (Homo sapiens, UniProt Q01543 1-452).
T1 sequence: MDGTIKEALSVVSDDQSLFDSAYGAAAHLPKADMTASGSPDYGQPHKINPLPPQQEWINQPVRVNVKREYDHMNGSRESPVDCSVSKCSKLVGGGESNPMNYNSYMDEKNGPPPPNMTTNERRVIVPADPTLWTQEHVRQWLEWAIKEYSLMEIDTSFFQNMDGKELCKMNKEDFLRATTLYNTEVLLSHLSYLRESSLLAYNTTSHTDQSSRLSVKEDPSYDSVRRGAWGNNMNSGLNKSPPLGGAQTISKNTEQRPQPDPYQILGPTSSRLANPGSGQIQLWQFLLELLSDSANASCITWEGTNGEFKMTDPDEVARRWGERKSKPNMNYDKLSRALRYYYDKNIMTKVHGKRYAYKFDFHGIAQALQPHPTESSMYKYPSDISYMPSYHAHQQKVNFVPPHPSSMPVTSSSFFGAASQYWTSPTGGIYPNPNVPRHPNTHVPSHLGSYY
The gist of the method:
(§1)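 Human transcription factors fused to GST were expressed in yeast, captured on glutathione beads, given DNA barcodes and pooled with a GST-only negative control. Pools were incubated with 200 nmole of a 16-mer random double-stranded DNA library in Tris/NaCl/DTT/glycerol buffer at room temperature for 30 min. They were then washed, crosslinked with 0.1% formaldehyde, proximity-ligated (BsaI/T4 ligase, 1 h, 37 °C), PCR-amplified and sequenced on an Illumina NextSeq500. Binding signal is each 6-mer's read frequency for a factor divided by its frequency for the GST control.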

In a further test the target is T2, ELK1 (Homo sapiens, UniProt P19419 1-428).
T2 sequence: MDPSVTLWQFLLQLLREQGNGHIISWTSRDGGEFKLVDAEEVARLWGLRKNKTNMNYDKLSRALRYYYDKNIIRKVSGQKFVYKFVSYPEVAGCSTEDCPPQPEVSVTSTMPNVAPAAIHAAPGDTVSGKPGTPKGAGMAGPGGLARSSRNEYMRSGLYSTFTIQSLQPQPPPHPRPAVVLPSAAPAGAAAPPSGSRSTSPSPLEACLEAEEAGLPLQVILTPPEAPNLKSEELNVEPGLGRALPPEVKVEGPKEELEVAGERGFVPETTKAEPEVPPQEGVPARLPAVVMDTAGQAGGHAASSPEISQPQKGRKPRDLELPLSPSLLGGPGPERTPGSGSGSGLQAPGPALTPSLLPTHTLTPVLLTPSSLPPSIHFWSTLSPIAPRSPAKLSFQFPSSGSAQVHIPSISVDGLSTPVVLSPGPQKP
The essentials: as §1

For the next test, the target named is T3, GABPA (Homo sapiens, UniProt Q06546 1-454).
T3 sequence: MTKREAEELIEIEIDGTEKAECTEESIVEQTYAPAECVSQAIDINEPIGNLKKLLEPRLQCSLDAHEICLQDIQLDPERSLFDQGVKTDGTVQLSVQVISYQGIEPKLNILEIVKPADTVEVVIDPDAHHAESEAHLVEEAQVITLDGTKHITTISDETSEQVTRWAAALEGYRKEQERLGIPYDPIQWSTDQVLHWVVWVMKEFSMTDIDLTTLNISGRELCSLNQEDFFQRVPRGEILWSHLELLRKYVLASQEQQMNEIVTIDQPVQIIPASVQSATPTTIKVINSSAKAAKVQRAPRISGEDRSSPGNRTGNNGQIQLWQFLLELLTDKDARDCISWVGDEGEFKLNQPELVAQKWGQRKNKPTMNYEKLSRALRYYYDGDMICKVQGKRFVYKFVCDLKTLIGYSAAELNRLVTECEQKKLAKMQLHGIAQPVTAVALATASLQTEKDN
The essentials:
as §1

A further test addresses T4, ERG (Homo sapiens, UniProt P11308 1-479).
T4 sequence: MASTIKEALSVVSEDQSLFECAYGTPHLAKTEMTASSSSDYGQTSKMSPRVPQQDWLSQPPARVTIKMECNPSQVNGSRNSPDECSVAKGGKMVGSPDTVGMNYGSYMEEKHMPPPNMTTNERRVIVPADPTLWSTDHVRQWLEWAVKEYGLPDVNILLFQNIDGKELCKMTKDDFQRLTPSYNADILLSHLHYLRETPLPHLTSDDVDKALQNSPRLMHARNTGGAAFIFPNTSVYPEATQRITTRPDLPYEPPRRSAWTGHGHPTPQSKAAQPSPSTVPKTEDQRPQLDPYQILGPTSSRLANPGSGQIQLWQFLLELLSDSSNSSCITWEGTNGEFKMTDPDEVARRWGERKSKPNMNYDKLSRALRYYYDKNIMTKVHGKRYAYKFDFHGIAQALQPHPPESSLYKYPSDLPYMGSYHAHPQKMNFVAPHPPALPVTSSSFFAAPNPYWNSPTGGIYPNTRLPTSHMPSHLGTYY
The essentials: as §1

Another test concerns the target ELF1 (Homo sapiens, UniProt P32519 1-619). The gist of the method: as §1
In another test the target is T5, EHF (Homo sapiens, UniProt Q9NZC4 1-300).
T5 sequence: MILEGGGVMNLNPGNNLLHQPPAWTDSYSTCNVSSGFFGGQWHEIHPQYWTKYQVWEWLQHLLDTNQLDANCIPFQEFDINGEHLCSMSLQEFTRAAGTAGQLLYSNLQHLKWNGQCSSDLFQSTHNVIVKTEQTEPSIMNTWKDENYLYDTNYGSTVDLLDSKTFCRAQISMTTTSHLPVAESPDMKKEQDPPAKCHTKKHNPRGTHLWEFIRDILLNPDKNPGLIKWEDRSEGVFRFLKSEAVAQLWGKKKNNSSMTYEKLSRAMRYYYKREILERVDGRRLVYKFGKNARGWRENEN
The essentials: as §1

In test [1] the target is SPI1 (Homo sapiens, UniProt P17947 1-270). The gist of the method:
as §1

The target in a further test is SPIB (Homo sapiens, UniProt Q01892 1-262). The essentials: as §1
The target of test [2] is SPI1 (Homo sapiens, UniProt P17947 1-270). The essentials: as §1
The source holds these as a separate data set.

In the next test the target is T6, ELK3 (Homo sapiens, UniProt P41970 1-407).
T6 sequence: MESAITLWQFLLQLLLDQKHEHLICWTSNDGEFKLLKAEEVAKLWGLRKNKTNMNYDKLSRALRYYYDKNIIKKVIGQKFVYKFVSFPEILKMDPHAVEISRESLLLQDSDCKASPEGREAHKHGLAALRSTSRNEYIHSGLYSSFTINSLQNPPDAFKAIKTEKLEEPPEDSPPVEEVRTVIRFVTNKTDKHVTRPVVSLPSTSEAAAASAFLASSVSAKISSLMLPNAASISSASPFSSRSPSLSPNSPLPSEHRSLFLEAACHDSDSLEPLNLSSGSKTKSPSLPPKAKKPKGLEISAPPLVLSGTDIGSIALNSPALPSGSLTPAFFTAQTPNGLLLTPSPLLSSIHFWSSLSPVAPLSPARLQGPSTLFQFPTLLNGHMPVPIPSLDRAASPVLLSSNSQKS
The gist of the method: as §1

Chain of ELF1 (P32519 whole entry): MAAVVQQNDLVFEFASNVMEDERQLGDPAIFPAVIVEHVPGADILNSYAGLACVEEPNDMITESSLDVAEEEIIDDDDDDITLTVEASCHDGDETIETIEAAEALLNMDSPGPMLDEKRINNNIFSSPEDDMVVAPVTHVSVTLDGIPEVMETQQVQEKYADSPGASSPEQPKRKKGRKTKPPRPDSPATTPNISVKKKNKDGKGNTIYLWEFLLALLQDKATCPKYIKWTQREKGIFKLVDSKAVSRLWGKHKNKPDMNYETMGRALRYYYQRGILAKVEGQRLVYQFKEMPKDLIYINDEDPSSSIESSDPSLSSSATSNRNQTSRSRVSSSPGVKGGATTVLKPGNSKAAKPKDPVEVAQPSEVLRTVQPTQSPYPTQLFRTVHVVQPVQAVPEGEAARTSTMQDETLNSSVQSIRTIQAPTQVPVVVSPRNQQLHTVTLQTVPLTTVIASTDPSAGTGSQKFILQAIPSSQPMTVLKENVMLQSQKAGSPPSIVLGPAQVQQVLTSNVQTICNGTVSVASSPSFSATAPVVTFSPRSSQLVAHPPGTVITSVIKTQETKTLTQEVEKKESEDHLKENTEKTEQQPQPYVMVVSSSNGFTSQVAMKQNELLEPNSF
Chain of SPIB (Q01892 whole entry): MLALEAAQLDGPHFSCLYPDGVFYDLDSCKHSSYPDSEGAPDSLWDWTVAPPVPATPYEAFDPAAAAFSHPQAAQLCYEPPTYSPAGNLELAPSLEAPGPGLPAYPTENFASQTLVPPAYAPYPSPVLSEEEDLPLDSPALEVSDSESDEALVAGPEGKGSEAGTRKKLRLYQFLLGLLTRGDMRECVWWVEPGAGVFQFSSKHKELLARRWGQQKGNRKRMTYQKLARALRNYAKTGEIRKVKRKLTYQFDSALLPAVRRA

In the case of CCCCGA, the binding signal in the test with FLI1 is 1.23 fold enrichment (6-mer frequency, TF over GST control); with ELK1, 1.2 fold enrichment (6-mer frequency, TF over GST control); with GABPA, 1.21 fold enrichment (6-mer frequency, TF over GST control); with ERG, 1.16 fold enrichment (6-mer frequency, TF over GST control); in the test with ELF1 it was 1.16 fold enrichment (6-mer frequency, TF over GST control); in the test with EHF it was 1.14 fold enrichment (6-mer frequency, TF over GST control). Besides, the binding signal is 1.15 fold enrichment (6-mer frequency, TF over GST control) with SPI1 [1] and 1.23 fold enrichment (6-mer frequency, TF over GST control) with SPIB.
Consider TGTTGA, for which the binding signal with FLI1 was 1.15 fold enrichment (6-mer frequency, TF over GST control); in the test with ELK1, 1.08 fold enrichment (6-mer frequency, TF over GST control); with GABPA it was 1.16 fold enrichment (6-mer frequency, TF over GST control); with ERG it was 1.08 fold enrichment (6-mer frequency, TF over GST control); with ELF1, 1.16 fold enrichment (6-mer frequency, TF over GST control); with EHF it was 1.07 fold enrichment (6-mer frequency, TF over GST control). Besides, the binding signal with SPI1 [1] is 1.11 fold enrichment (6-mer frequency, TF over GST control); with SPIB, 1.09 fold enrichment (6-mer frequency, TF over GST control).
On to CAACAC, for which the binding signal with FLI1 was 1.13 fold enrichment (6-mer frequency, TF over GST control); with ELK1, 1.23 fold enrichment (6-mer frequency, TF over GST control); with GABPA, 1.19 fold enrichment (6-mer frequency, TF over GST control); in the test with ERG, 1.1 fold enrichment (6-mer frequency, TF over GST control); in the test with ELF1, 1.13 fold enrichment (6-mer frequency, TF over GST control); in the test with EHF, 1.09 fold enrichment (6-mer frequency, TF over GST control). The binding signal in the test with SPI1 [1] is 1.06 fold enrichment (6-mer frequency, TF over GST control); with SPIB it was 1.06 fold enrichment (6-mer frequency, TF over GST control).
In the case of CCAAAT, the binding signal was 1.02 fold enrichment (6-mer frequency, TF over GST control) with FLI1; 1.1 fold enrichment (6-mer frequency, TF over GST control) with ELK1; 1.01 fold enrichment (6-mer frequency, TF over GST control) with GABPA; 1.1 fold enrichment (6-mer frequency, TF over GST control) with ERG; 1.16 fold enrichment (6-mer frequency, TF over GST control) in the test with ELF1; 1.05 fold enrichment (6-mer frequency, TF over GST control) with EHF. Also, the binding signal was 1.09 fold enrichment (6-mer frequency, TF over GST control) in the test with SPI1 [1] and 1.04 fold enrichment (6-mer frequency, TF over GST control) with SPIB.
For the sequence GTATAA, the binding signal with FLI1 is 1.02 fold enrichment (6-mer frequency, TF over GST control); in the test with ELK1, 1.21 fold enrichment (6-mer frequency, TF over GST control); in the test with GABPA, 1.06 fold enrichment (6-mer frequency, TF over GST control); with ERG, 1.06 fold enrichment (6-mer frequency, TF over GST control); with ELF1, 1.06 fold enrichment (6-mer frequency, TF over GST control); with EHF, 1.09 fold enrichment (6-mer frequency, TF over GST control). The binding signal with SPI1 [1] is 1.12 fold enrichment (6-mer frequency, TF over GST control); in the test with SPIB, 1.19 fold enrichment (6-mer frequency, TF over GST control).
As for CACTTC, the binding signal in the test with FLI1 was 3.41 fold enrichment (6-mer frequency, TF over GST control); with ELK1 it was 3.77 fold enrichment (6-mer frequency, TF over GST control); in the test with GABPA, 3.25 fold enrichment (6-mer frequency, TF over GST control); with ERG, 4.19 fold enrichment (6-mer frequency, TF over GST control); in the test with ELF1, 3.41 fold enrichment (6-mer frequency, TF over GST control); in the test with EHF, 3.63 fold enrichment (6-mer frequency, TF over GST control). For the same sequence, the binding signal in the test with SPI1 [2] is 5.56 fold enrichment (6-mer frequency, TF over GST control); with SPIB, 3.54 fold enrichment (6-mer frequency, TF over GST control); with ELK3, 3.97 fold enrichment (6-mer frequency, TF over GST control).
For the sequence TAGTCT, the binding signal in the test with FLI1 was 1.09 fold enrichment (6-mer frequency, TF over GST control); in the test with ELK1 it was 1.07 fold enrichment (6-mer frequency, TF over GST control); in the test with GABPA it was 1.21 fold enrichment (6-mer frequency, TF over GST control); with ERG, 1.08 fold enrichment (6-mer frequency, TF over GST control); in the test with ELF1, 1.07 fold enrichment (6-mer frequency, TF over GST control); with EHF it was 1.05 fold enrichment (6-mer frequency, TF over GST control). In addition, the binding signal with SPI1 [1] was 1.07 fold enrichment (6-mer frequency, TF over GST control).
For the sequence ACCTCG, the binding signal with FLI1 is 1 fold enrichment (6-mer frequency, TF over GST control); with ELK1 it was 1.18 fold enrichment (6-mer frequency, TF over GST control); in the test with GABPA it was 1.24 fold enrichment (6-mer frequency, TF over GST control); in the test with ERG it was 1.15 fold enrichment (6-mer frequency, TF over GST control); with ELF1 it was 1.11 fold enrichment (6-mer frequency, TF over GST control); in the test with EHF, 1.16 fold enrichment (6-mer frequency, TF over GST control). Besides, the binding signal with SPI1 [1] is 1.14 fold enrichment (6-mer frequency, TF over GST control); with SPIB it was 1.19 fold enrichment (6-mer frequency, TF over GST control).
